The campaign covered roughly 410,000 compounds. About 5,000 (1.2%) were called active. Where a call stands in place of a potency, no number is given. Another 13% or so got no clear call; they are omitted. Calls follow the shape of the dose curve; as a rule, active = well fitted inhibition curve with a large enough effect; inconclusive = small, poorly fitted or top-dose-only effect; inactive = no such curve, though single readings can be large or run the other way. The full list was thinned out, with actives kept by preference.
Potency is read from the fitted curve at half-maximal effect.

The assay is described as follows: qHTS for Inhibitors of TGF-b. Also: nearly all actives have a fitted effect of over 65% in size. The settings on record: HepG2 CAGA-GFP TGF-b/SMAD3 reporter, GFP fluorescence, 18 h, TGF-beta stimulated, 500 pg/mL final; series mostly up to 46.1 µM. A digest of the protocol: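 Cell-based qHTS in HEPG2 carrying a CAGA-GFP Smad reporter; compounds added before 500 pg/mL final TGF-beta, 18 h incubation at 37 degrees C, GFP fluorescence quantified per cell by imaging cytometry.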
For orientation: Quantitative high-throughput screening tests each substance at several concentrations.
As to `CCc1ccc(NC(=O)CSc2nc3c([nH]c4ccccc43)c(=O)n2-c2cccc(OC)c2)cc1`, the Potency result was “inactive”.
Next, `CCOC(=O)c1c(SCC(=O)Nc2cccc(C)c2C)nc(=O)[nH]c1C`: “inactive”; `C[C@@]12C(=O)N(c3cccc(Br)c3)C(=O)N1[C@H](c1ccc(Cl)cc1)[C@@H]1C(=O)N(C3CCCCC3)C(=O)[C@@H]12`: 11.2 µM (active).
Next, `COc1ccc2oc(=O)c(-c3cn4c(n3)sc3cc(OC)ccc34)cc2c1`: “inactive”; `COc1ccc(CNC(=O)Cn2nnc(-c3ccccc3F)n2)cc1`: “inactive”.
Turning to `COc1cc2[nH]c(C)c(CCN3CCN(c4ccccc4)CC3)c2cc1OC`, the Potency result is “inactive”.
As for `CCc1ccc(S(=O)(=O)Nc2cc3c(C(=O)OCc4ccccc4)c(C)oc3c3ccccc23)cc1`, the Potency entry was “inactive”.
With `COc1ccc(C(=O)NCCNc2ccc([N+](=O)[O-])cn2)cc1`, the Potency entry was “inactive”.
Take `Cc1ccccc1C(=O)N(Cc1ccc(N(C)C)cc1)CC1CCCO1` (stereo unspecified): the Potency result is “inactive”.
For `CCCCNS(=O)(=O)CCNCc1ccccc1OC`, the Potency entry was “inactive”.
With `O=C(CCn1ccc2cc(S(=O)(=O)N3CCCC3)ccc21)NCc1cccc(Cl)c1`, the Potency result was “inactive”.
The entry for `CCOc1ccc(C2C(C(=O)Nc3ccc(Cl)cc3)=C(C)Nc3nc(C(F)(F)F)nn32)cc1` (stereo unspecified) is “inactive”; for `CC(C)c1ccc(NC(=O)c2cc(S(=O)(=O)N3CCc4ccccc4C3)ccc2F)cc1` it is “inactive”.
On to `Cc1ccc(S(=O)(=O)/N=C2\C=C(NS(=O)(=O)c3ccc(C)cc3)C(=O)c3ccccc32)cc1`, for which the Potency was 11.2 µM (active).
The entry for `Cc1cc(C)n(C(=O)CCNC(=O)c2ccccc2Cl)n1` is “inactive”; for `CC(=O)Nc1c(C)nn(-c2ccccc2)c1N1CCC(C(=O)Nc2cc(Cl)ccc2C)CC1` it is “inactive”.
Turning to `COc1cc(NC(=O)c2noc3c2CSc2ccccc2-3)cc(OC)c1OC`, the Potency entry is “inactive”.
Next, `CC1CCc2c(nc3ncnn3c2Nc2ccc(OC(F)(F)F)cc2)C1` (stereo unspecified): 15.8 µM (active).
Next, `COc1ccc(CCNC(=O)CCc2c(C)nc3c(c(C)nn3-c3ccc(C)c(C)c3)c2C)c(OC)c1OC`: “inactive”; `Nc1ccc(Nc2ccccc2)cc1`: 14.1 µM (active); `CCS(=O)(=O)N1CCc2cc(C(=O)N3CCN(c4ccccc4OC)CC3)ccc21`: “inactive”.
`CN(C(=O)CCN1C(=O)/C(=C/c2ccccc2F)SC1=S)C1CCS(=O)(=O)C1` (stereo unspecified): the Potency entry is “inactive”.
The entry for `Cc1csc(NCC(=O)c2c[nH]c3ccccc23)n1` is “inactive”.
Next, `Cc1cccc(NC(=O)Cn2c(=O)n(CCC(C)C)c(=O)c3cccnc32)c1`: “inactive”; `COc1ccccc1Nc1c2c(nc3ccc(NC(=O)/C=C/c4cc(OC)c(OC)c(OC)c4)cc13)CCCC2`: 4.47 µM (active).
With `Cc1ccn2c(-c3csc(Nc4ccc(C(=O)O)cc4)n3)c(C)nc2c1`, the Potency result was “inactive”.
The entry for `Cc1ccc(CNC(=O)C2(C(F)(F)F)C/C(=C\CCO)CCCO2)o1` (stereo unspecified) is “inactive”.
Next, `COc1ccc(OC)c(C2C3=C(N=c4s/c(=C\c5cccc(O)c5)c(=O)n42)c2ccccc2CC3)c1` (stereo unspecified): 15.8 µM (active).
The entry for `O=C(NC1CCN(Cc2ccccc2)CC1)c1ccc(Cn2c(=O)c3ccccc3n(Cc3cccc(F)c3)c2=O)cc1` is “inactive”; for `CCOC(=O)c1c(NC(=O)c2cc(CC)on2)sc(C(C)=O)c1C` it is “inactive”.
With `O=C(N/N=C\c1cccnc1)c1cc(-c2ccccc2)nc2c(Cl)cccc12`, the Potency result is “inactive”.
The entry for `Cn1c(=O)c2c(SCC(=O)NCC3CCCO3)nc(-c3ccccc3F)nc2n(C)c1=O` (stereo unspecified) is “inactive”; for `CCn1c(=O)cc(OCC(=O)Nc2cc(Cl)c(OC)cc2OC)c2ccccc21` it is “inactive”.
The entry for `CC(C)OCC(O)CN1CCN(C(c2ccccc2)c2ccccc2)CC1` (stereo unspecified) is “inactive”.
The entry for `Cc1cc(C)cc(NC(=O)CCCc2nc(-c3ccccc3Cl)no2)c1` is “inactive”; for `O=C(NCc1ccc2c(c1)OCO2)C12CC3CC(CC(C3)C1)C2` it is “inactive”.
For `Cc1nc2ccccn2c(=O)c1NC(=O)c1c(F)cccc1F`, the Potency entry is “inactive”.
The entry for `O=C1O/C(=C\c2ccc(O)cc2)C(O)=C1c1ccc(O)cc1` is “inactive”; for `CCc1ccc(CNC(=O)C2CCN(c3nn4cc(-c5ccc(F)cc5)nc4s3)CC2)cc1` it is “inactive”.
As for `CC(C)c1ccc2c(c1)c(SC(C)(C)C)c(CC(C)(C)C(=O)O)n2Cc1ccc(Cl)cc1`, the Potency was 10 µM (active).
In the case of `COc1ccccc1-c1cc(C(F)(F)F)nc(S(=O)(=O)CCCC(=O)Nc2cc(C)ccc2O)n1`, the Potency result was “inactive”.
The figure for `CC(Nc1nc(C(F)(F)F)nc2ccccc12)c1cccs1` (stereo unspecified) is 17.8 µM (active).
For `O=C(c1cnn2c1NC(=C1CC1)C=C2C(F)F)N1CCc2ccccc2C1`, the Potency entry is “inactive”.
Take `CCOC(=O)c1c(C)[nH]c2c1-c1ccccc1C(=O)C2=O`: the Potency was 1.26 µM (active).
Turning to `Cc1nn(C(C)C(=O)Nc2ccc(C(C)C)cc2)c(=O)c2c1sc1ccccc12` (stereo unspecified), the Potency entry is “inactive”.
The entry for `Cc1cccc(N(C)C(=O)CS(=O)(=O)c2cccc3nsnc23)c1` is “inactive”.
Next, `O=C(OCC(=O)N1CCN(C(=O)c2ccco2)CC1)c1c(Cl)cccc1Cl`: “inactive”.
Next, `COc1ccccc1CC1(C)C(=O)Nc2ccc(OC(F)(F)F)cc21` (stereo unspecified): 20 µM (active).
Take `Nc1nc(N)c(N=O)c(N)n1`: the Potency result was “inactive”.
Consider `CCCCC(CCCC)c1ccc(C=Nc2ccc(/C=C/c3ccnc4ccccc34)cc2)cc1`, for which the Potency entry is “inactive”.
Next, `CCCSC(=S)NC1CCS(=O)(=O)C1` (stereo unspecified): 11.2 µM (active); `O=S(=O)(NCCOc1cccc2cccnc12)c1ccc(F)cc1`: “inactive”.
`Cc1ccccc1C(CC(=O)c1cccs1)C(C#N)C#N` (stereo unspecified): the Potency is 20 µM (active).
Consider `Brc1cccc(-c2nnn3c2nc(NC2CCCCC2)c2ccccc23)c1`, for which the Potency result is “inactive”.
As for `O=C(COC(=O)c1ccc([N+](=O)[O-])o1)NC12CC3CC(CC(C3)C1)C2`, the Potency result is “inactive”.
Take `CCCN(CCC)S(=O)(=O)c1ccc(C(=O)Nc2sc3c(c2C(=O)OC)CCN(CC)C3)cc1`: the Potency entry is “inactive”.
The entry for `Cc1ccc(S(=O)(=O)N2CCN(c3nc(-n4cnc5ccccc54)nc4ccccc34)CC2)cc1` is “inactive”; for `CCN(c1ccc(Cl)cc1)S(=O)(=O)c1nnc(NC(=O)c2ccco2)s1` it is “inactive”.
Next, `CCS(=O)(=O)N1CCc2cc(C(=O)NCc3ccc(C)cc3)ccc21`: “inactive”.
The figure for `CCOC(=O)c1c(C)oc2cc(Sc3ccccc3)c(O)c(O)c12` is 10 µM (active).
As for `Cc1ccc(S(=O)(=O)c2c(Nc3cccc(Cl)c3)sc(C(=O)c3ccc4c(c3)OCO4)c2N)cc1`, the Potency entry was “inactive”.
Next, `Cc1cccc(N2CCN(C(=O)c3oc(=O)c4ccccc4c3-c3ccccc3)CC2)c1C`: “inactive”.
In the case of `CCOC(=O)c1ccccc1NC(=O)c1sc2nc(-c3ccc(F)cc3)cn2c1C`, the Potency result is “inactive”.
Take `CCOc1cc(/C=C(\C#N)C(=O)Nc2ccccc2C)ccc1OCc1cc(=O)n2nc(CC)sc2n1`: the Potency result was “inactive”.
Turning to `COc1cccc(NC(=O)C(Sc2nnnn2C)c2ccccc2)c1` (stereo unspecified), the Potency result is “inactive”.
As to `Cc1ccc(NC(=O)c2ccc3[nH]c(C)cc(=O)c3c2)c(C)c1`, the Potency result was “inactive”.
Next, `CCN(CC)CCNC(=O)Cn1ncc2c3ccccc3n(Cc3ccccc3C)c2c1=O`: 14.1 µM (active); `O=C(C1COc2ccccc2O1)N(Cc1cccnc1)c1nc2c(F)cc(F)cc2s1` (stereo unspecified): “inactive”; `CC(CNC(=O)c1nnc(Cc2cccc(F)c2)o1)c1ccccc1` (stereo unspecified): “inactive”.
Next, `N#Cc1ccccc1Cn1cnc2nc3c(cc2c1=O)CCCC3`: “inactive”; `ClC/C=C/C[n+]1ccccc1Cl`: “inactive”; `CC(C)C[C@H]1CNC(=S)N1C[C@H]1CCCN1C[C@H](Cc1ccc(O)cc1)N1C[C@H](Cc2ccc(O)cc2)N(CC2CCCCC2)C1=S`: 15.8 µM (active).
Next, `CCS(=O)(=O)Nc1cccc(-c2cc(-c3ccccc3)c3cc(C)ccc3n2)c1`: “inactive”; `O=C(Cc1coc2ccc3ccccc3c12)NCc1cccs1`: “inactive”.
As for `Cc1ccc(N2CCN(S(=O)(=O)c3ccc(F)cc3)CC2)c(C)c1`, the Potency result is “inactive”.
Regarding `O=C(Nc1ncccc1O)c1ccc(C(=O)c2ccccc2)cc1`, the Potency entry was “inactive”.
Take `Cc1ccc2c(c1)N(C(=O)Nc1ccc(Br)cc1F)CCO2`: the Potency entry is “inactive”.
On to `Cc1onc(C(=O)NN)c1C(=O)N1CCN(C(c2ccccc2)c2ccccc2)CC1`, for which the Potency entry was “inactive”.
For the compound `Cc1ccc(C)c(CN2C(=O)c3ccccc3S(=O)c3ccc(C(=O)N4CCOCC4)cc32)c1` (stereo unspecified), the Potency entry was “inactive”.
Next, `Cc1c(CCO)sc[n+]1CC(=O)c1ccc2ccccc2c1`: “inactive”; `Fc1cccc(Cc2c(-c3ccc(Cl)cc3)nc3ccc(Cl)cn23)c1`: “inactive”; `C/C(=N/Nc1ccc(Cl)cc1)c1cnnc(-c2ccccc2)n1`: “inactive”.
Take `Cc1cccc(OCC(=O)N(Cc2ccc(C(C)C)cc2)Cc2ccco2)c1C`: the Potency result was “inactive”.
Next, `Cc1ccc(-c2noc(CSc3nnc(-c4ccncc4)n3-c3ccc(F)cc3)n2)cc1`: “inactive”.
The entry for `Cc1ccc(C=O)cc1Cl` is “inactive”.
The figure for `O=C(Nc1ccccc1C(F)(F)F)c1nc(S(=O)(=O)Cc2ccccc2F)ncc1Cl` is 3.16 µM (active); for `COc1ccc(S(=O)(=O)c2c(Nc3ccc(C)cc3)sc(C(=O)c3ccc(C)cc3)c2N)cc1` it is “inactive”; for `CN(CC(=O)Nc1cccc(C(F)(F)F)c1)S(=O)(=O)c1cccs1` it is “inactive”.
As for `O=[N+]([O-])c1ccccc1SNc1ccccn1`, the Potency entry was “inactive”.
Next, `NC(=O)C1CCN(C(=O)COc2cccc3cccnc23)CC1`: “inactive”; `CC(OC(=O)/C=C/c1ccccc1)C(=O)NC1CCCCC1C` (stereo unspecified): “inactive”.
`CCCn1ccc2c(OCC(=O)NCc3ccc(F)cc3)cccc2c1=O`: the Potency entry was “inactive”.
Next, `Fc1ccc(-c2nc(Nc3cccc(Cl)c3)nc3c2COc2ccccc2-3)cc1`: “inactive”; `COc1cc(OC)c(NC(=O)N2CC3CCCN3c3ccccc32)cc1Cl` (stereo unspecified): “inactive”.
Turning to `Cc1ccc(C=O)c([B-](F)(F)F)c1`, the Potency entry is “inactive”.
The entry for `CCOC(=O)c1c(NC(=O)c2ccc(S(=O)(=O)N3CCCC(C)C3)cc2)sc2c1CCN(C(C)C)C2` (stereo unspecified) is “inactive”.

The values are drawn from PubChem BioAssay AID588855 (National Center for Advancing Translational Sciences (NCATS), 2011).
